Consider 17 molecules from PubChem BioAssay (EPA / NIEHS).

Test [1] in a line: TOX21_p53_BLA_p3_viability: Viability Assessment in the Tox21 HCT-116 p53 Agonism Beta-lactamase Assay, Phase 3 (AID 2283593).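 Further: cells exposed to compound for 16 h before reading.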 The method in brief:
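Cellular ATP was quantified by CellTiter-Glo luminescence, read after 30 min at room temperature. Beforehand, HCT116 cells (4000/well) received compound 5 h post-seeding, 217-fold diluted from DMSO, then incubated 16 h at 37C.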

A short description of test [2]: TOX21_p53_BLA_p4_viability: Viability Assessment in the Tox21 HCT-116 p53 Agonism Beta-lactamase Assay, Phase 4 (AID 2283597).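 Further: hits lower the luminescence signal meaning cytotoxicity.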 The method in brief: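 Cytotoxicity as reduced cellular ATP (CellTiter-Glo luminescence, 30 min room temperature), measured in the same wells following the CCF4 FRET p53 reading. Human HCT-116 cells received compounds in DMSO (217-fold dilution) for 16 h.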

Test [3] has as its target Cellular tumor antigen p53 (Homo sapiens) (UniProt P04637). As to the kind of experiment: TOX21_p53_BLA_p5_ratio: Tox21 HCT-116 p53 Agonism Beta-lactamase Assay, Ratio, Phase 5 (AID 2283599). The method in brief:
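Beta-lactamase reporter ratio (blue 460 nm over green 530 nm, 405 nm excitation) after 2 h CCF4-AM loading, in HCT-116 cells exposed 16 h at 37 C to compounds pinned at 217-fold dilution. Increases relative to DMSO baseline scored.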

The target is the same in test [4]. As to the kind of experiment: TOX21_p53_BLA_p4_ratio: Tox21 HCT-116 p53 Agonism Beta-lactamase Assay, Ratio, Phase 4 (AID 2283601). The method in brief: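 Signal is the blue/green (460nm/530nm) ratio of cleaved versus uncleaved CCF4-AM substrate, read after 2 h substrate loading. Cells were HCT116 carrying the p53-responsive beta-lactamase reporter, dosed 16 h at 37C, 5% CO2; CellTiter-Glo measured in parallel.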

Test [5] in a line: TOX21_p53_BLA_p5_viability: Viability Assessment in the Tox21 HCT-116 p53 Agonism Beta-lactamase Assay, Phase 5 (AID 2283600). Put shortly:
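Viability came from CellTiter-Glo ATP luminescence, read after 30 min at room temperature. Before this, HCT-116 p53-bla cells (4000/well) had 16 hours of compound exposure at 37C, with DMSO stocks diluted 217-fold on transfer.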

For test [6], the target named is Cellular tumor antigen p53 (Homo sapiens) (UniProt P04637). As to the kind of experiment: TOX21_p53_BLA_p3_ratio: Tox21 HCT-116 p53 Agonism Beta-lactamase Assay, Ratio, Phase 3 (AID 2283596). The method in brief: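 Cells were seeded at 4000/well, rested 5 h at 37C, then dosed with DMSO compound solutions (217-fold dilution) for 16 h. CCF4-AM substrate was loaded for 2 h at room temperature, and the 460/530 nm emission ratio was fitted for gain of signal versus DMSO.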

Test [7] deals with Thyroid hormone receptor alpha (Rattus norvegicus) + Thyroid hormone receptor beta (Rattus norvegicus) (UniProt P18113+P63059). As to the kind of experiment: TOX21_TR_LUC_GH3_Antagonist_Followup: Tox21 GH3 Thyroid Hormone Receptor Antagonism Luciferase Follow-Up Assay (AID 2283942). Put shortly:
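Loss of T3-driven (1.0 nM final) reporter activity in GH3 cells was read by ONE-Glo luminescence after 24 h incubation at 37C; 15-point compound series spanned 92 uM to 5nM final, 1,500 cells/well.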

A further test has as its target THRA (gene 7067) (UniProt P10827). The test can be described thus: TOX21_TRA_COA_Antagonist_Followup_ratio: Tox21 Thyroid Hormone Receptor alpha Antagonism through Coactivator Recruitment Follow-Up Assay, Ratio (AID 2283953). The method in brief:
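We measured antagonism of T3-type coactivator recruitment using a TR-FRET ratio (emission 520 and 495 nm) between a Tb-labelled anti-GST antibody on TRα LBD (2.5 nM) and SRC-2 peptide (200 nM). Activity was scaled between DMSO and T3 wells.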

Test [8] concerns the target THRB (gene 7068) (UniProt P10828). The test can be described thus: TOX21_TRB_BLA_Antagonist_Followup_ratio: Tox21 Thyroid Hormone Receptor beta Antagonism Beta-lactamase (BLA) Follow-Up Assay, Ratio (AID 2283958). Put shortly: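 Using charcoal-stripped 2% FBS medium, human TRβ-LBD/GAL4 reporter HEK293T cells received test compounds for 18 h. The endpoint is the cleaved-to-uncleaved substrate ratio (460/530 nm).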

A short description of test [9]: TOX21_TRB_BLA_Antagonist_Followup_viability: Viability Assessment in the Tox21 Thyroid Hormone Receptor beta Antagonism Beta-lactamase (BLA) Follow-Up Assay (AID 2283961). The method in brief: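 ATP-based CellTiter-Glo luminescence (30 min, room temperature) run in the same wells as the TRβ-bla readout. Cells: GeneBLAzer HEK293T expressing GAL4-TRβ LBD, exposed 18 h at 37C to compounds at 11 concentrations in triplicate, stripped-serum medium.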

Test [10] deals with THRB (gene 7068) (UniProt P10828). The test can be described thus: TOX21_TRB_COA_Antagonist_Followup_ratio: Tox21 Thyroid Hormone Receptor beta Antagonism through Coactivator Recruitment Follow-Up Assay, Ratio (AID 2283967). The method in brief: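 Coactivator recruitment to the GST-tagged TRb ligand-binding domain (5.0 nM) was read as the 520/495 nm TR-FRET ratio, using 200 nM fluorescein SRC-2 peptide and 2 nM terbium anti-GST. Scaled between DMSO and T3 wells; loss of signal fitted.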

Test [11] has as its target Retinoic acid receptor RXR-alpha (Homo sapiens) (UniProt P19793). The test can be described thus: TOX21_TR_RXR_BLA_Antagonist_Followup_ratio: Tox21 Thyroid Hormone Receptor beta Retinoid X Receptor alpha (RXRa) Antagonism Beta-lactamase (BLA) Follow-Up Assay, Ratio (AID 2283972). The method in brief: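 After 5 h attachment at 37C, HEK293T RXRa-bla cells (2,500/well, 2% charcoal-stripped FBS, no phenol red) received compounds at 11 concentrations in triplicate for 16 h. Beta-lactamase read as 460:530 nm ratio after 2 h RT substrate loading.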

Test [12] in a line: TOX21_TR_RXR_BLA_Antagonist_Followup_viability: Viability Assessment in the Tox21 Thyroid Hormone Receptor beta Retinoid X Receptor alpha (RXRa) Antagonism Beta-lactamase (BLA) Follow-Up Assay (AID 2283979). Put shortly: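 Follow-up compounds (11 concentrations, triplicate) were incubated 16 h at 37C/5% CO2 with HEK293T RXRa-bla cells seeded at 2,500/well in charcoal-stripped-serum medium. ATP content by CellTiter-Glo luminescence gave viability; curves fitted in both directions against DMSO.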

Results filed as inconclusive are left out. Active and inactive are the calls of the source. How the source made its calls: active means hit-call score of the fitted dose curve at least 0.9, where 1 is the maximum; inconclusive means response in the unintended direction; inactive means score below 0.9.

Chain of Cellular tumor antigen p53 (Homo sapiens) (P04637 whole entry, looked up): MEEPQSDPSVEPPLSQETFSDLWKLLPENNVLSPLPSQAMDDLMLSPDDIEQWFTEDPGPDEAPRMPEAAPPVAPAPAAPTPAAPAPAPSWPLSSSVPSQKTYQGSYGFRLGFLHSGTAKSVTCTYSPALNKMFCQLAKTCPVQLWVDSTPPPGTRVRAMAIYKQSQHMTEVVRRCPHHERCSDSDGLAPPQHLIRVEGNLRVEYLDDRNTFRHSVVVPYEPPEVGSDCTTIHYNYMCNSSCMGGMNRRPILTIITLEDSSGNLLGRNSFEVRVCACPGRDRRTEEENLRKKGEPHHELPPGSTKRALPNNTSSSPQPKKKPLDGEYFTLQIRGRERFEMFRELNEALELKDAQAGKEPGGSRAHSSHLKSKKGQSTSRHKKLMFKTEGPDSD
Chain of THRB (gene 7068) (P10828 whole entry, looked up, the tested form may be a part): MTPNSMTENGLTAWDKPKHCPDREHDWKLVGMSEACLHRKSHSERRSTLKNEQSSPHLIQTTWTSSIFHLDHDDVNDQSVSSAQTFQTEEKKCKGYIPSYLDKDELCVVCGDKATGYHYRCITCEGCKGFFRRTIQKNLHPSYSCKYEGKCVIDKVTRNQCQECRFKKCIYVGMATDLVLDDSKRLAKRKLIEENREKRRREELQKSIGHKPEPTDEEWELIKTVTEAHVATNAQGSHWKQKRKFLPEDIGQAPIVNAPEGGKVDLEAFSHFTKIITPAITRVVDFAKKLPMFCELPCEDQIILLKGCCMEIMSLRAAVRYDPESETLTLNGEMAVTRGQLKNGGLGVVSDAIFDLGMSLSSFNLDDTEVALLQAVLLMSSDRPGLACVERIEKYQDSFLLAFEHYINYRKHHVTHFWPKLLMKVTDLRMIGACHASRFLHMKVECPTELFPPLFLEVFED
Chain of Retinoic acid receptor RXR-alpha (Homo sapiens) (P19793 whole entry, looked up): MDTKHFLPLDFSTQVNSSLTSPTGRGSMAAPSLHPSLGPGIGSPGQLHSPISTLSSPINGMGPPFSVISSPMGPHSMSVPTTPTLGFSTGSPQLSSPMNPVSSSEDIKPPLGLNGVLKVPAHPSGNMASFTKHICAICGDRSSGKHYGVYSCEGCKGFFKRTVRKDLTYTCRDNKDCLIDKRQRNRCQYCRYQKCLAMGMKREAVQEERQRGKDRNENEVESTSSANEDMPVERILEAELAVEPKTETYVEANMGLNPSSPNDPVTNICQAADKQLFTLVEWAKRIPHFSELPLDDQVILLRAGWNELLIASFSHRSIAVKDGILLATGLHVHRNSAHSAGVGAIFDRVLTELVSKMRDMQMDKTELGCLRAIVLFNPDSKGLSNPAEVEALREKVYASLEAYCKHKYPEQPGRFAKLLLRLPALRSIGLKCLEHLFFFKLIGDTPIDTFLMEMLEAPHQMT
Chain of THRA (gene 7067) (P10827 whole entry, looked up, the tested form may be a part): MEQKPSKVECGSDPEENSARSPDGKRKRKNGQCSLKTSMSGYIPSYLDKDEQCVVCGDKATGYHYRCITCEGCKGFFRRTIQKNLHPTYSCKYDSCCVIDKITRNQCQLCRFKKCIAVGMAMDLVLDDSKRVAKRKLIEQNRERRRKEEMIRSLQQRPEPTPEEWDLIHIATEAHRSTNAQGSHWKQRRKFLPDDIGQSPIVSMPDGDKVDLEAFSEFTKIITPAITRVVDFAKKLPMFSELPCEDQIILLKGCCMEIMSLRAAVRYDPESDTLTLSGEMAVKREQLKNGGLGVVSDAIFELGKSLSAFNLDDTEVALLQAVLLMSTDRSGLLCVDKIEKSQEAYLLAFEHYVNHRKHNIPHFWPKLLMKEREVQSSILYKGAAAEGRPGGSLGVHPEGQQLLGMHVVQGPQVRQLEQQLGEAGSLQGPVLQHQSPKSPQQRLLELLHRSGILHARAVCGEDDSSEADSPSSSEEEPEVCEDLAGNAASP

For `CN1C(C(=O)Nc2ccccn2)C(=O)c2sc(Cl)cc2S1(=O)=O` (stereo unspecified), the molecule was classed as inactive in test [1], in [2], in test [3] and in test [4].

With `C/C=C(/CC[C@@H](C)[C@H]1CC[C@H]2C3=CC[C@H]4[C@H](C)[C@@H](O)CC[C@]4(C)[C@H]3CC[C@]12C)C(C)C`, the outcome in [1], in [2] and in test [5] was inactive.

Take `CN(C)CCCNCCCN`: the result in [1], in test [6], in test [3], in test [5] and in [4] was inactive.

In the case of `CC(=O)c1ccc(C(C)=O)cc1`, the molecule was called inactive in test [1], in [6], in [3] and in test [5].

In the case of `O=S(=O)(O)c1cccc(S(=O)(=O)O)c1`, the molecule was classed as inactive in test [1], in test [6], in test [3] and in test [5].

On to `CCCCCCCCCCCC[N+](C)(C)CCCS(=O)(=O)[O-]`, for which the result in [1], in [2], in [3] and in test [4] was inactive.

By AC50 is commonly meant the concentration at which the activity in the assay is half-maximal. For `CN1CCCC(CC2c3ccccc3Sc3ccccc32)C1` (stereo unspecified), the molecule was called inactive (in test [1]; in test [6]; in [2]; in test [5]; with THRA (gene 7067); with THRB (gene 7068) [8]). For the same molecule, the outcome (in the test with THRB (gene 7068) [10]; in test [11]; in test [12]) was inactive. Moreover, the AC50 was 15.5 µM (active) in test [7] and 8.56 µM (active) in test [9].

In the case of `O=C(/C=C/c1ccc(O)c(O)c1)O[C@@H](C(=O)O)[C@@H](OC(=O)/C=C/c1ccc(O)c(O)c1)C(=O)O`, the molecule was called inactive in test [1], in test [6], in test [2], in test [3], in test [5] and in test [4].

With `CC(O)CCCCn1c(=O)c2c(ncn2C)n(C)c1=O` (stereo unspecified), the molecule was classed as inactive in [1], in test [6], in test [3] and in test [4].

Turning to `CS(=O)(=O)O`, the molecule was classed as inactive in test [1], in test [2] and in test [3].

On to `O=C(O)c1cc(C(=O)O)cc(C(=O)O)c1`, for which the call in test [1], in test [6], in test [2], in test [3] and in test [4] was inactive.

Regarding `COc1ccc(CC2c3cc(OC)c(OC)cc3CC[N+]2(C)CCC(=O)OCCCCCOC(=O)CC[N+]2(C)CCc3cc(OC)c(OC)cc3C2Cc2ccc(OC)c(OC)c2)cc1OC` (stereo unspecified), the result in test [1] and in test [2] was inactive.

Regarding `CCNC(=O)[C@@H]1CCCN1C(=O)[C@H](CCCN=C(N)N)NC(=O)[C@H](CC(C)C)NC(=O)[C@@H](CC(C)C)NC(=O)[C@H](Cc1ccc(O)cc1)NC(=O)[C@H](CO)NC(=O)[C@H](Cc1c[nH]c2ccccc12)NC(=O)[C@H](Cc1cnc[nH]1)NC(=O)[C@@H]1CCC(=O)N1`, the call in test [1], in test [2] and in test [3] was inactive.

As for `COc1cc(Cl)ccc1Cl`, the molecule was called inactive in test [1], in test [6], in test [2] and in test [5].

Consider `CCCCOC(=O)C(=O)OCCCC`, for which the result in test [1], in test [2], in [3], in test [5] and in test [4] was inactive.

For the molecule `CCCCOc1ccc(OCCCN2CCOCC2)cc1`, the call in test [1], in test [6], in [2], in [5] and in test [4] was inactive.

`C=C(C)C(=O)OCCCCCCCC(C)C`: the outcome in test [1], in test [2], in test [3] and in test [5] was inactive.
